PubChem BioAssay (NCATS)
Inconclusive results are not listed. A number with no mark means an inactive call. Calls follow the shape of the dose curve; as a rule, active = well fitted inhibition curve with a large enough effect; inconclusive = small, poorly fitted or top-dose-only effect; inactive = flat fitted curve, though single readings scatter.

target: Aldehyde dehydrogenase, mitochondrial (Homo sapiens) (UniProt P05091); assay: qHTS for Inhibitors of the Aldehyde Dehydrogenase Family (ALDH2) Primary screen (AID 2061308); settings: ALDH2 enzyme inhibition qHTS, 1536-well; series mostly up to 56 µM; activity change, negative = inhibition: at the top concentration;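 also: plate controls were vehicle for no effect and reference inhibitor for full effect; nearly all actives have a fitted effect of over 55% in size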

SMILES	activity change, negative = inhibition [%]
COc1ccc(O)c(-c2nc3ccccc3c(=O)n2Cc2ccccc2)c1	-4.98
O=C(O)c1cccc(-c2noc(-c3cccc(F)c3)n2)c1	1.81
O=C(O)c1cccc(-c2noc(-c3ccc(C(F)(F)F)cc3)n2)c1	12.1
O=C1CCc2cc(S(=O)(=O)Nc3ccccc3-c3ccccc3)ccc2N1	-6.14
Cc1ccc(-c2ccc(=O)n(CC(=O)NCCCc3ccco3)n2)cc1	3.56
CN(C)CCN(Cc1ccc(-c2ccc(CNCCc3ccccc3)cc2)cc1)C(=O)CCC1CCCC1	27.5
C/C(=C\c1ccccc1)C1Nc2cccc3cccc(c23)N1	-7.06
